Source: ChEMBL document CHEMBL1961873, “Compounds: GSK PKIS; Assays: Nanosyn kinase panel” (2012)

Legend:
[1] = biological target: RAC-alpha serine/threonine-protein kinase (Homo sapiens) (UniProt P31749); settings: at 0.1 µM
[2] = biological target: RAC-alpha serine/threonine-protein kinase (Homo sapiens) (UniProt P31749); settings: at 1 µM
[3] = biological target: RAC-beta serine/threonine-protein kinase (Homo sapiens) (UniProt P31751); settings: at 0.1 µM
[4] = biological target: RAC-beta serine/threonine-protein kinase (Homo sapiens) (UniProt P31751); settings: at 1 µM
[5] = biological target: RAC-gamma serine/threonine-protein kinase (Homo sapiens) (UniProt Q9Y243); settings: at 0.1 µM
RAC-gamma serine/threonine-protein kinase (Homo sapiens), sequence (Q9Y243 whole entry): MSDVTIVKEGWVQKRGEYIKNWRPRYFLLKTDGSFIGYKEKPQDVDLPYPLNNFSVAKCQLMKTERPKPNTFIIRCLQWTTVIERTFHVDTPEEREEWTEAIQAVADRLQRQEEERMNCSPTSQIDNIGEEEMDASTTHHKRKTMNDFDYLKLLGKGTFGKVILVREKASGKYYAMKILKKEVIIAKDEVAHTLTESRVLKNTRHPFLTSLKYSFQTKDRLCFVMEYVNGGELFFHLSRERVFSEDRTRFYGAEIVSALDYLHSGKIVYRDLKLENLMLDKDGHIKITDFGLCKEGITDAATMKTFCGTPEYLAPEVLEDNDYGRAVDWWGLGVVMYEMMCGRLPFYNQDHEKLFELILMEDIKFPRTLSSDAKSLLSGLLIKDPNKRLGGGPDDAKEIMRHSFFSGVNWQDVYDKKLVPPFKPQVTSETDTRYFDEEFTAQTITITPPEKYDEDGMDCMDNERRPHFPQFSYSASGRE

[6] = biological target: RAC-gamma serine/threonine-protein kinase (Homo sapiens) (UniProt Q9Y243); settings: at 1 µM
[7] = biological target: G protein-coupled receptor kinase 6 (Homo sapiens) (UniProt P43250); settings: at 0.1 µM
G protein-coupled receptor kinase 6 (Homo sapiens), sequence (P43250 whole entry, looked up): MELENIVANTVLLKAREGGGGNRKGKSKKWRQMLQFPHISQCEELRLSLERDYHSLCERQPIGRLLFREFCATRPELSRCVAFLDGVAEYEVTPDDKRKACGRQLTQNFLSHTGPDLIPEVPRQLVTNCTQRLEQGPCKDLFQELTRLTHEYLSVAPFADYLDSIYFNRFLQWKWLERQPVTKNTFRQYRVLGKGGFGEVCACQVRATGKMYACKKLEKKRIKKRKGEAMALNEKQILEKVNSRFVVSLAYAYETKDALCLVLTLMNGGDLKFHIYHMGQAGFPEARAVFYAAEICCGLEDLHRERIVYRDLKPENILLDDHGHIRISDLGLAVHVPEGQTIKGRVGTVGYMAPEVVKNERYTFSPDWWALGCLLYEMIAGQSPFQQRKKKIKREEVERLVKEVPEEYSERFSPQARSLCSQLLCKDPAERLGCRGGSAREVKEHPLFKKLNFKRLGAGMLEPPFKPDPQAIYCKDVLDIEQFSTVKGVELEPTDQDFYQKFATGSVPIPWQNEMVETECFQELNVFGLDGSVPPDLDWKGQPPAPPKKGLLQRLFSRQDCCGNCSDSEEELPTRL

[8] = biological target: G protein-coupled receptor kinase 6 (Homo sapiens) (UniProt P43250); settings: at 1 µM
[9] = biological target: T1, Rhodopsin kinase GRK7 (Homo sapiens) (UniProt Q8WTQ7); settings: at 0.1 µM
T1 sequence (whole entry): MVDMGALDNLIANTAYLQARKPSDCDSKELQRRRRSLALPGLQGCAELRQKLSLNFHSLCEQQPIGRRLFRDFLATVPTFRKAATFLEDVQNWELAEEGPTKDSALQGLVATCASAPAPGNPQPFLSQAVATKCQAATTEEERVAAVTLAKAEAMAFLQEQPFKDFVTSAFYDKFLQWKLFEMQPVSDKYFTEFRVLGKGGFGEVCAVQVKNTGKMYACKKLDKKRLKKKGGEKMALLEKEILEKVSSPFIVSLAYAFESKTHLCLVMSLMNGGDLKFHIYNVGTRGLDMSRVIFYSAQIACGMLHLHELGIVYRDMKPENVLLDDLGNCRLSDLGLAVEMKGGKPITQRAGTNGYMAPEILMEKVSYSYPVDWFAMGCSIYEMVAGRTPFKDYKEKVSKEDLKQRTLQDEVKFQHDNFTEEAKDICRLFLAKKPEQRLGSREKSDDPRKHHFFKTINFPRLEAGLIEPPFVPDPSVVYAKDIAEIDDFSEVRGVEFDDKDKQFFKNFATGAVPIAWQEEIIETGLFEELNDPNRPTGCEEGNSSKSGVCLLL

[10] = biological target: T1, Rhodopsin kinase GRK7 (Homo sapiens); settings: at 1 µM

RAC-beta serine/threonine-protein kinase (Homo sapiens), sequence (P31751 whole entry): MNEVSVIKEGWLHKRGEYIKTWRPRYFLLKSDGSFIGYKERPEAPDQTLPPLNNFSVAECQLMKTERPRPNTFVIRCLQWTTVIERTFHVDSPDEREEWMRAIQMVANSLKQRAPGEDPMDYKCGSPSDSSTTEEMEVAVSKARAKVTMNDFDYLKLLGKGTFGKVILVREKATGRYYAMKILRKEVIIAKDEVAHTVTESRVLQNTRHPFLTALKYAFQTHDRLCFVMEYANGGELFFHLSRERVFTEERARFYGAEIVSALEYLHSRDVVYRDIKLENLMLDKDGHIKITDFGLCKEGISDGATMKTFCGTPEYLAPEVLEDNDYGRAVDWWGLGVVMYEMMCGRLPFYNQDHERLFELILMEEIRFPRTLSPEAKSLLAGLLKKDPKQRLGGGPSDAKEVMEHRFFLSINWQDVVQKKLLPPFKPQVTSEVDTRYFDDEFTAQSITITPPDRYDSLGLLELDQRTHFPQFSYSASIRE
RAC-alpha serine/threonine-protein kinase (Homo sapiens), sequence (P31749 whole entry): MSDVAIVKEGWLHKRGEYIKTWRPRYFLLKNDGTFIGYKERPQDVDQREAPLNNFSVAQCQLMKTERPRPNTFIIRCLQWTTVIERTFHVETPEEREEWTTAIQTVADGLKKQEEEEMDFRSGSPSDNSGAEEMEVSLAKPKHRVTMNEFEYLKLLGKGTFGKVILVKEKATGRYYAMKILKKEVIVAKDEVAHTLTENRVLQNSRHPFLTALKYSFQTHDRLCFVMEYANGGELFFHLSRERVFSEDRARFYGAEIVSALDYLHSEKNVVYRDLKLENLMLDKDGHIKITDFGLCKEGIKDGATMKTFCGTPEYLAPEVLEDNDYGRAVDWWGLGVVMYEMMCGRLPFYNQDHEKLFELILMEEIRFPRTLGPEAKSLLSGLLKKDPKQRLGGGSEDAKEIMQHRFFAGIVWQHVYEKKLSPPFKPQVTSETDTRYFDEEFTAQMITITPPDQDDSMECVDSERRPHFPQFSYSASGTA

SMILES	inhibition [1]	inhibition [2]	inhibition [3]	inhibition [4]	inhibition [5]	inhibition [6]	inhibition [7]	inhibition [8]	inhibition [9]	inhibition [10]
CCn1c(-c2nonc2N)nc2ccccc21	1.46%	2.48%	0.69%	2.24%	0.81%	3.67%	1.21%	-3.25%	1.89%	-9.67%
CC1=C(C(=O)Nc2cc(Cl)c3[nH]ncc3c2)C(c2ccc(C(F)(F)F)cc2)CC(=O)N1 (stereo not given)	0.52%	5.71%	1.33%	3.66%	2.98%	22.1%	4.52%	13.4%	3.32%	16.4%
CCn1c(-c2nonc2N)nc2cnc(Oc3cccc(NC(=O)c4ccc(N(C)C)cc4)c3)cc21	0.51%	7.63%	0.71%	8.4%	1.82%	10.2%	0.82%	2.85%	2.74%	4.11%
Clc1ccc(-c2nn3ncccc3c2-c2ccnc(Nc3ccccc3)n2)cc1	0.13%	0.62%	0.64%	1.15%	1.22%	-0.89%	2.85%	1.72%	3.88%	-1.87%
COc1cc2ncn(-c3cc(OCc4ccccc4C(F)(F)F)c(C(=O)N(C)C)s3)c2cc1OC	-0.4%	-0.11%	-0.31%	0.45%	0.89%	1.26%	-0.42%	0.69%	-2.57%	3.66%
COc1cc2c(cc1Nc1nc(Nc3ccsc3C(N)=O)c3cc[nH]c3n1)N(C(=O)CN(C)C)CCC2(C)C	1.26%	0.48%	2.13%	2.14%	0.83%	2.54%	49.5%	87.2%	34.2%	63.2%
O=C(O[C@H]1CN[C@H](C#Cc2cc3ncnc(Nc4ccc(Cc5ccccc5)cc4)c3s2)C1)N1CCOCC1	-0.07%	1.54%	0.98%	1.79%	0.38%	1.99%	-0.99%	1.46%	5.43%	0.52%
Fc1ccc(-c2nn3ncccc3c2-c2ccnc(Nc3ccc4c(c3)OCCO4)n2)cc1	0.05%	0.97%	1.99%	1.14%	0.88%	1.56%	2.14%	1.87%	1.38%	5.57%
COC(=O)Nc1nc2ccc(S(=O)(=O)c3ccc(NC(=O)Nc4cc(C(F)(F)F)ccc4F)cc3)cc2[nH]1	1.04%	0.21%	1.6%	1.74%	2.62%	2.2%	-1.79%	-0.49%	4.02%	1.96%
CS(=O)(=O)CCNCc1coc(-c2ccc3ncnc(Nc4ccc(OCc5ccccc5)cc4)c3c2)c1	0.45%	0.14%	-0.99%	1.09%	-0.18%	3.26%	4.06%	12.1%	6.27%	5.05%
CC(C)(CO)CNC(=O)c1ccc2c(c1)/C(=N/Nc1ccc(S(N)(=O)=O)cc1)C(=O)N2	0.16%	-0.56%	-1.39%	0.25%	-0.59%	2.3%	0.67%	9.38%	2.93%	-0.41%
COC(=O)Nc1nc2ccc(Oc3ccc(NC(=O)Nc4cccc(Cl)c4)cc3)cc2[nH]1	-0.35%	-0.4%	-0.4%	0.5%	-0.34%	1.86%	-1.85%	0.02%	3.03%	16.8%
NS(=O)(=O)c1ccc(Nc2ncc(-c3ccccc3)o2)cc1	0.78%	0.93%	2.08%	1.95%	0.97%	1.49%	4.73%	3.06%	2.42%	2.99%
CCc1nn2ncccc2c1-c1ccnc(NC2CC2)n1	0.3%	0.03%	-0.16%	0.84%	0.81%	0.1%	3.01%	4.64%	3.97%	1.72%
COc1ccc(-c2oc3ncnc(N)c3c2-c2ccc(NC(=O)Nc3cc(C(F)(F)F)ccc3F)cc2)cc1	1.18%	1.66%	3.21%	2.57%	1.23%	2.55%	4.19%	12.7%	4.51%	22%
COc1ccc2c(-c3ccnc(Nc4cccc(OC(F)(F)F)c4)n3)cnn2n1	0.95%	0.97%	2.41%	1.51%	1.3%	1.57%	4.64%	5.84%	5.16%	4.9%
N#Cc1c(NC(=O)CN2CCOCC2)sc2c1CCCC2	1.2%	1.08%	1.56%	1%	1.61%	2.91%	2.71%	4.14%	3.28%	4.91%

SMILES	inhibition [1]	inhibition [2]	inhibition [3]	inhibition [4]	inhibition [5]	inhibition [6]	inhibition [7]	inhibition [8]	inhibition [9]	inhibition [10]
Cc1cccc(Nc2ncc(-c3ccccc3)o2)c1	2.47%	3.09%	2.46%	2.97%	2.2%	5.22%	5.33%	4.72%	4.29%	3.7%
CS(=O)(=O)CCNCc1ccc(-c2ccc3ncnc(Nc4ccc(OCc5ccccc5)c(C(F)(F)F)c4)c3c2)o1	1.54%	1.3%	1.35%	2.2%	0.3%	3.04%	-0.85%	1.09%	10.8%	3.42%
COc1ccc2[nH]c3c4[nH]c5ccc(OC)cc5c4c4c(c3c2c1)C(=O)NC4=O	0.56%	4.28%	1.45%	2.54%	1.39%	2.7%	20.2%	41.2%	22.7%	26.6%
CNC(=O)c1cc(-c2ccc(F)cc2)cc(-c2ccc(S(=O)(=O)N3CCCC3)cc2)c1N	0.66%	0.31%	1.23%	1.37%	0.7%	3.34%	1.55%	2.77%	9.52%	2.15%
COc1cc(N2CCN(C(C)C)CC2)ccc1Nc1nc(Nc2ccc(F)cc2C(N)=O)c2cc[nH]c2n1	0.91%	2.86%	1.62%	3.68%	1.62%	4.8%	3.9%	14.3%	5.3%	10.1%
CC(=O)NCc1cccc(C#Cc2cncnc2Nc2ccc(OCc3cccc(F)c3)c(Cl)c2)c1	-0.84%	-1.16%	-0.39%	0.71%	0.73%	0.47%	1.84%	3.06%	-1.42%	7.96%
Fc1ccc(-c2cc(-c3c[nH]nc3-c3ccccn3)ccn2)cc1	0.11%	0.95%	1.68%	2.45%	0.98%	1.5%	7.85%	15.7%	3.52%	13.4%
NC(=O)c1sc(-n2cnc3ccc(C(F)(F)F)cc32)cc1OCc1ccccc1Br	0.43%	0.68%	2.44%	2.18%	0.75%	1.39%	5.91%	9.67%	4.43%	14.5%
CNC(=O)c1cccc(C#Cc2cncnc2Nc2ccc(OCc3cccc(F)c3)c(Cl)c2)c1	0.17%	-0.5%	0%	0.98%	0.81%	-1.1%	0.71%	3.57%	1.29%	-1.25%
O=C(Nc1n[nH]c2cc(-c3ccc(F)cc3)ccc12)C1CC1	0.61%	1.36%	1.62%	1.6%	0.49%	1.05%	1.59%	1.04%	4.1%	7.25%
Cc1cccc2c1NC(=O)/C2=N\Nc1ccc(S(N)(=O)=O)cc1	1.04%	1.19%	2.18%	1.39%	1.07%	1.15%	2.1%	3.62%	1.49%	-6.16%
Nc1nc(-c2cccc(Cl)c2)c(-c2ccc3ncccc3n2)s1	-0.22%	0.39%	1.97%	2.05%	1.92%	0.68%	10.4%	15.4%	7.84%	13.8%
O=S(=O)(CCNCc1ccc(-c2ccc3ncnc(Nc4ccc(OCc5cccc(F)c5)c(Cl)c4)c3c2)o1)c1ccccc1	1.7%	1.71%	2.21%	3.29%	0.84%	3.13%	1.68%	1.4%	8.83%	2.27%
COC(=O)c1sc(-n2cnc3cc(OC)c(OC)cc32)cc1OCc1ccccc1C(F)(F)F	0.87%	0.62%	2.35%	1.5%	-0.55%	1.41%	-0.86%	1.16%	2.73%	7.64%
CCn1cc(-c2ccnc3[nH]ccc23)c(-c2cccc(NC(=O)Nc3ccc(OCc4ccccc4)cc3)c2)n1	1.5%	1.68%	1.8%	3.99%	0.23%	2.59%	-2.36%	0.99%	3.4%	-2.29%
c1ccc(COc2ccc(Nc3ncnc4ccc(-c5ccco5)cc34)cc2)cc1	0.02%	0.01%	-0.87%	0.43%	0.39%	2.23%	-0.04%	4.75%	5.57%	5.11%
c1cc(-c2cnn3nc(N4CCOCC4)ccc23)nc(NC2CC2)n1	0.69%	1.04%	3.2%	2.75%	1.36%	1.78%	0.85%	1.72%	3.91%	6.6%
